In PubChem BioAssay (NCI):
This is part of a sample that, as a whole, favours compounds with a hit. Of some 83,000 tested, about 20% had one in any assay.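 How to read the values: 0–100, growth inhibition (40 = 60% inhibited); 0, no net growth; -100 to 0, cell death (-40 = 40% of starting cells died; -100 = all dead).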 Activity calls are given as the source filed them. Rule for the calls: active = growth percent below 10; inactive = the rest.

What was measured:
Experiment in all cases: NCI-60 one-dose screen, 48 h (100 = growth as untreated, 0 = no growth, -100 = all killed)
Conditions in all cases: 10 µM unless noted
SK-MEL-2 melanoma = test system: SK-MEL-2 melanoma
SN12C renal = test system: SN12C renal
UO-31 renal = test system: UO-31 renal
TK-10 renal = test system: TK-10 renal
ACHN renal = test system: ACHN renal
CAKI-1 renal = test system: CAKI-1 renal
A498 renal = test system: A498 renal
CCRF-CEM leukemia = test system: CCRF-CEM leukemia
MOLT-4 leukemia = test system: MOLT-4 leukemia

Measured: growth

CC(C)(Sc1cc(C(C)(C)C)c(OC(=O)CCCC(=O)O)c(C(C)(C)C)c1)Sc1cc(C(C)(C)C)c(OC(=O)CCCC(=O)O)c(C(C)(C)C)c1
inactive: SK-MEL-2 melanoma 55.2% | SN12C renal 19.6% | UO-31 renal 37.9% | TK-10 renal 58.6% | ACHN renal 26.9% | CAKI-1 renal 52.8% | A498 renal 66.5% | CCRF-CEM leukemia 37.8% | MOLT-4 leukemia 26.6%

C#CCOc1cccc(Nc2ncnc3cc(NC(=O)C=C)ccc23)c1
active: TK-10 renal -12.6% | CCRF-CEM leukemia 2.9% | MOLT-4 leukemia 7.88%
inactive: SK-MEL-2 melanoma 25.3% | SN12C renal 13.2% | UO-31 renal 16.8% | ACHN renal 17.2% | CAKI-1 renal 16% | A498 renal 26.8%

Cn1c(I)c(C#CCO[Si](C)(C)C(C)(C)C)c(=O)[nH]c1=O
active: CCRF-CEM leukemia 5.42% | MOLT-4 leukemia -22.9%
inactive: SK-MEL-2 melanoma 69.2% | SN12C renal 114% | UO-31 renal 25.3% | TK-10 renal 92.7% | ACHN renal 99.7% | CAKI-1 renal 103% | A498 renal 94.5%

COC(=O)c1c2c(c(C)[n+]([O-])c1C)C(=O)C(NCc1cccc(OC)c1)=CC2=O
inactive: SK-MEL-2 melanoma 64.3% | UO-31 renal 76.8% | TK-10 renal 104% | ACHN renal 47.8% | CAKI-1 renal 55.7% | A498 renal 108% | CCRF-CEM leukemia 16.3%
active: SN12C renal 2.9% | MOLT-4 leukemia 3.8%

O=C(CN1C(=O)S/C(=C\c2ccccc2)C1=O)Nc1ncc(Cc2ccccc2Cl)s1
inactive: SK-MEL-2 melanoma 102% | SN12C renal 102% | UO-31 renal 75.1% | TK-10 renal 103% | ACHN renal 92% | CAKI-1 renal 78.2% | A498 renal 112% | CCRF-CEM leukemia 97.7% | MOLT-4 leukemia 85.9%

O=C(/C=C/c1cccc(Cl)c1)c1ccc(Nc2nc(Nc3ccc(F)cc3)nc(Nc3ccc(Cl)cc3)n2)cc1
inactive: SK-MEL-2 melanoma 72.2% | SN12C renal 136% | UO-31 renal 94.6% | TK-10 renal 127% | ACHN renal 116% | A498 renal 124% | CCRF-CEM leukemia 103% | MOLT-4 leukemia 94%

Cc1ccc(-c2nc(N3CCCNCC3)c3oc(-c4ccc(C)cc4)nc3n2)cc1
inactive: SK-MEL-2 melanoma 105% | SN12C renal 59.1% | UO-31 renal 62.6% | CAKI-1 renal 108% | A498 renal 101%
active: TK-10 renal -1.53% | ACHN renal -77.1% | CCRF-CEM leukemia -72.1% | MOLT-4 leukemia -66%

Cc1ccc(CNc2ccc3nc(CCC4CCCCC4)[nH]c3c2)cc1
inactive: SK-MEL-2 melanoma 58.8% | SN12C renal 45.7% | UO-31 renal 23.8% | TK-10 renal 54.8% | ACHN renal 47.8% | CAKI-1 renal 35.8% | A498 renal 57.5% | CCRF-CEM leukemia 39.9% | MOLT-4 leukemia 19.5%

C=C1C(=O)O[C@H]2[C@H]1CC/C(Cn1cc(-c3ccccc3)nn1)=C\CC[C@@]1(C)O[C@@H]21
active: SK-MEL-2 melanoma 6.62% | SN12C renal 6.55% | UO-31 renal -75.1% | TK-10 renal -72.1% | ACHN renal -40.7% | CAKI-1 renal -62.8% | CCRF-CEM leukemia -20.7% | MOLT-4 leukemia -13.8%
inactive: A498 renal 46.6%

CCOc1ccc(NC(=O)CSc2oc(-c3ccccc3)nc2S(=O)(=O)c2ccc(C)cc2)cc1
inactive: SK-MEL-2 melanoma 96.6% | SN12C renal 85.2% | UO-31 renal 103% | TK-10 renal 82.4% | ACHN renal 58.9% | CAKI-1 renal 83.9% | A498 renal 86.2% | CCRF-CEM leukemia 84.8% | MOLT-4 leukemia 66.1%

COc1cccc(/C=C2\COc3ccc(O)c(O)c3C2=O)c1
active: SN12C renal -54.3% | UO-31 renal -93.3% | ACHN renal -79.2% | CAKI-1 renal 0.272% | CCRF-CEM leukemia 3.04% | MOLT-4 leukemia 2.08%
inactive: SK-MEL-2 melanoma 57.1% | TK-10 renal 21.5% | A498 renal 111%

CC1=C([Se]CC(OC(=O)CC[Se]c2ccccc2)C(=O)NC(C)(C)C)C(=O)c2ccccc2C1=O (stereo unspecified)
active: SK-MEL-2 melanoma 9.93% | SN12C renal -62.5% | UO-31 renal -12% | TK-10 renal -89.8% | ACHN renal -55.5% | CAKI-1 renal -34.3% | A498 renal -26.4% | CCRF-CEM leukemia -10.8% | MOLT-4 leukemia -31.6%

Cc1cc(N2CCN(CC(=O)Nc3ccc4c(ccn4C)c3)CC2)nc(N2CCCCCC2)n1
inactive: SK-MEL-2 melanoma 92.1% | SN12C renal 98% | UO-31 renal 67.1% | TK-10 renal 87.2% | ACHN renal 88.4% | CAKI-1 renal 84.6% | A498 renal 46.3% | CCRF-CEM leukemia 35.3% | MOLT-4 leukemia 85.3%

CCCc1c(OC(=O)c2ccccc2)nc2[nH]c(=O)sc2c1C
inactive: SK-MEL-2 melanoma 107% | SN12C renal 92% | UO-31 renal 82.3% | TK-10 renal 96.1% | ACHN renal 107% | CAKI-1 renal 95.6% | A498 renal 108% | CCRF-CEM leukemia 103% | MOLT-4 leukemia 104%

CC(C)c1ccc(C(=O)Nc2sc3c(c2C(N)=O)CCC(=O)C3)cc1
active: SK-MEL-2 melanoma -21.5% | SN12C renal 2.75% | UO-31 renal -97.1% | TK-10 renal -10.6% | ACHN renal -96.8% | CAKI-1 renal -43.9% | CCRF-CEM leukemia 2.5% | MOLT-4 leukemia -8.16%
inactive: A498 renal 62.5%

N#CSCC1CC(O)(c2ccccc2)CC(c2ccc(F)cc2)O1 (stereo unspecified)
active: SK-MEL-2 melanoma -54.6% | SN12C renal -61.5% | ACHN renal 9.51% | CAKI-1 renal -44.9% | CCRF-CEM leukemia 7.42% | MOLT-4 leukemia -0.406%
inactive: UO-31 renal 33.3% | TK-10 renal 59.7% | A498 renal 33.3%

CNC(=O)c1[nH]cc(-c2ccc(OC)cc2)c1-c1cc(OC)c2c(c1OC)OCO2
inactive: SK-MEL-2 melanoma 105% | SN12C renal 96.8% | UO-31 renal 82.9% | TK-10 renal 108% | ACHN renal 97.7% | CAKI-1 renal 83.6% | A498 renal 109% | CCRF-CEM leukemia 101% | MOLT-4 leukemia 109%

COc1cc2c(cc1OCCCN1CCN(CCCOc3cc4c(cc3OC)C(=O)N3CCC[C@H]3C=N4)CC1)C=CC(C)(C)O2
active: SK-MEL-2 melanoma -77% | SN12C renal -65.7% | UO-31 renal -58.8% | TK-10 renal -83.6% | ACHN renal 4.25% | CAKI-1 renal -71% | A498 renal -100% | CCRF-CEM leukemia -48.6% | MOLT-4 leukemia -12.8%
